Among the data in PubChem BioAssay (NCI) are growth values, retold here.

The panel holds about 83,000 compounds, 20% with a hit somewhere; the sample as a whole holds those more often.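 In brief: 96-well plates, 48 h treatment, single concentration, percent growth endpoint.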 Unmarked numbers belong to inactive results. Activity calls are given as the source filed them. How the source made its calls: active means growth percent below 10; inactive means the rest.

Test in all cases: NCI-60 one-dose screen, 48 h (100 = growth as untreated, 0 = no growth, -100 = all killed)
Conditions in all cases: 10 µM unless noted

Test [1] concerns SK-MEL-2 melanoma.
The subject of test [2] is EKVX NSCLC.
The subject of test [3] is SN12C renal.
Test [4] deals with UO-31 renal.
The test system of test [5] is TK-10 renal.
The subject of test [6] is CAKI-1 renal.
In test [7] the test system is A498 renal.
Test [8] has as its system CCRF-CEM leukemia.
Test [9] deals with MOLT-4 leukemia.

For `CSc1cccc([N+](=O)[O-])c1`, the growth in [1] was 106%; in [2], 103%; in test [3], 86.2%; in [4], 95.7%; in test [5] it was 108%; in test [6], 101%. The growth was 121% in [7], 90.3% in test [8] and 107% in test [9].
For `C[C@]12CCc3nc(Nc4ccccc4)sc3C1=CC[C@@H]1[C@@H]2CC[C@]2(C)/C(=N/NC(N)=S)CC[C@@H]12`, the growth in test [1] is 66.9%; in [2], 78.2%; in [3] it was 49.2%; in [4] it was 60%; in [5] it was 38.3%; in [6], 49.6%. In addition, the growth in test [7] was 48%; in [8], 18.7%; in [9], 8.01% (active).
With `CCOc1cc(NC(=O)c2ccccc2)c(OCC)cc1N`, the growth in [1] is 112%; in test [2] it was 113%; in [3], 113%; in test [4], 102%; in test [5] it was 112%; in test [6], 102%. The growth in test [7] was 113%; in [8] it was 107%.
Regarding `C=CCCCCCCCCC(=O)OC(C)C`, the growth is 101% in test [1]; 101% in [2]; 105% in [3]; 88.9% in test [4]; 101% in test [5]; 107% in test [6]. In addition, the values for the growth in test [7], in [8] and in test [9] were 91.4%, 2.8% (active) and 95.2%, respectively.
As for `C[n+]1c2ccccc2nc2c(N)cc(N)cc21`, the growth in test [1] is 121%; in test [2] it was 65.9%; in test [3], 5.51% (active); in [4], 78.3%; in [5], 126%; in [6] it was 111%. Further, the values for the growth in [7] and in [9] were 121% and 34.8%, respectively.
As for `CCn1cc(-c2ccnc(NCCNS(=O)(=O)c3ccc(Br)cc3)c2)c(-c2cccc(OC)c2)n1`, the growth was 90.8% in [1]; 77% in test [2]; 77% in test [3]; 45.6% in test [4]; 83.2% in test [5]; 66.1% in test [6]. The figures for the growth in test [7], in [8] and in test [9] were 66.2%, 43.2% and 34.8%, respectively.
Consider `CCOC(=O)c1nn(C2CCCCO2)c2ccc(NC(=O)CN3CCCC3)cc12` (stereo unspecified), for which the growth in test [1] was 107%; in test [2], 95.8%; in test [3], 98.9%; in test [4], 84.4%; in test [5] it was 103%; in test [6], 91.5%. In addition, the growth was 78.9% in test [7], 108% in test [8] and 99.3% in [9].
